Data from PubChem BioAssay AID463173 (ICCB-Longwood Screening Facility, Harvard Medical School, 2010).
Out of some 52,000 compounds screened, about 4,300 (8.3%) were called active. This is one part of a sample in which actives are shown more often than they occur. A number with no mark means an inactive call. Rule as the data show it: active = survival mostly below about 52% (no sharp cut-off); inactive = mostly above about 56%.

These compounds were tested on DeltatarO mutant (assay: S. aureus survival, RN4220 and DeltatarO strains – OD600, teichoic acid synthesis inhibitors, primary screen (AID 463173)). Settings: S. aureus RN4220 wild type/DeltatarO growth, OD600, 18 h, stronger effect = lower value, screened at 18.75 µg/mL (by protocol).
Work on `Cn1c(=O)oc2cc(S(=O)(=O)NC(Cc3ccccc3)C(=O)NCc3ccccc3Cl)ccc21` (stereo unspecified) yielded a survival of 110%.
Work on `COc1cccc(CNC(=O)C2CCN(c3nc4ccc(Cl)cc4[nH]3)CC2)c1` yielded a survival of 101%.
Work on `COc1cccc(Cn2c(=O)cc(C)c3c(C)nn(C)c32)c1` yielded a survival of 89%.
Compound `CCNC(=O)C1CCCN(c2nnc(C)c3c(C)n(-c4ccc(C)cc4)nc23)C1` (stereo unspecified) has a survival of 78%.
Compound `COc1ccc(C2=CC(c3ccccc3Cl)n3nc(-c4ccc(C)cc4)nc3N2)cc1` (stereo unspecified) has a survival of 91%.
`CCOC(=O)C1CCCN(S(=O)(=O)c2ccc3c(c2)N(C)C(=O)CC(=O)N3C)C1` (stereo unspecified) showed a survival of 106%.
`COc1cc(OC)c(-c2cc(C(=O)NCc3ccc(F)cc3)c3c(-c4ccccc4)[nH]nc3n2)cc1OC` was tested, and the survival was 98%.
For `COc1ccc(NC(=O)c2cc(C3CC3)nc3c2c(C)nn3-c2ccc(C)cc2)cc1OC`, the survival was 144%.
For `Cc1cc(C)c(S(=O)(=O)NCC(c2ccco2)S(=O)(=O)c2ccccc2)c(C)c1` (stereo unspecified), the survival was 99%.
With `COc1ccc(NC(=O)COCc2cc(-c3ccco3)on2)cc1Cl` the survival was 112%.
`CC1CCN(c2nc3ccc(C(=O)NCc4ccccc4)cc3s2)CC1` was tested, and the survival was 77%.
For `COc1ccc(C(=O)Nc2cccc(-c3nc4cccnc4s3)c2C)c(OC)c1`, the survival was 103%.
`Cc1ccc(NC2=C(c3ccc(C(F)(F)F)cc3)C(=O)c3ccccc32)cc1F` was tested, and the survival was 28% (active).
With `CCCCC1CCC(C(=O)N2CC(=O)Nc3ccc(F)cc3C2c2ccc(F)cc2)CC1` (stereo unspecified) the survival was 38% (active).
`Cc1ccc(-c2noc(-c3ccc(N4CCN(C)CC4)c([N+](=O)[O-])c3)n2)cc1` was tested, and the survival was 85%.
Work on `O=C(CN1C(=O)C2CCCCN2c2ccc(C(=O)N3CCCC3)cc21)NCc1ccccc1F` (stereo unspecified) yielded a survival of 99%.
With `Cc1ccccc1Cc1c(C)nc2c(-c3ccccc3)c(C)[nH]n2c1=O` the survival was -3% (active).
Compound `Cc1ccc2c(c1)c(N1CCCC1=O)c(C(=O)Nc1ccc(F)cc1F)n2C` has a survival of 71%.
For `CCc1ccc(CN(Cc2ccco2)C(=O)c2ccc(OC)cc2)cc1`, the survival was 52% (active).
Compound `COc1cc(-c2noc(CN3CCN(c4cccc(Cl)c4)CC3)n2)cc(OC)c1OC` has a survival of 77%.
For `CCc1cccc(CC)c1NC1=NS(=O)(=O)c2ccccc21`, the survival was 70%.
In the case of `Cn1nc(-c2ccccc2F)c2cc(C(=O)NCc3cccc(Cl)c3)sc21`, the survival is reported as 41% (active).
`Cc1c(C(=O)N2CCC(C)CC2)c(S(=O)(=O)Nc2ccc(OC(F)(F)F)cc2)c(C)n1C` showed a survival of 91%.
Work on `CCN1CCN(Cc2c(O)ccc3oc(C)c(C(=O)Nc4ccc(OC)cc4)c23)CC1` yielded a survival of 78%.
Work on `CCCCc1ccc(C(=O)Nc2ccc3nc(N(CC)CC)cc(C)c3c2)cc1` yielded a survival of 109%.
In the case of `c1ccc(-c2nc3ccccn3c2NC2CCCC2)nc1`, the survival is reported as 1% (active).
For `COc1ccc(CCNC(=O)c2cc3c(s2)-c2c(C)cccc2OC3)c(OC)c1`, the survival was 85%.
For `O=C(CC(c1cccs1)N1Cc2ccccc2C1=O)Nc1ccc(F)c(Cl)c1` (stereo unspecified), the survival was 83%.
With `COc1ccc(CNC(=O)Cc2ccc(NC(=O)N3CCSc4ncccc43)cc2)cc1` the survival was 95%.
`Cc1ccn2c(Nc3ccccc3C)c(-c3ccccc3)nc2c1` was tested, and the survival was 0% (active).
Work on `COC(=O)c1ccccc1NC(=O)c1cc2c(-c3ccc(OC)c(OC)c3)nn(C)c2s1` yielded a survival of 97%.
`CCc1cccc(OCC(=O)Nc2ccc(S(=O)(=O)Nc3cc(C)nc(C)n3)cc2)c1` showed a survival of 58%.
Compound `S=C(NCc1ccc2c(c1)OCO2)Nc1ccccc1` has a survival of 97%.
For `O=C(CSCc1ccccc1Cl)N1CCN(c2ccc(Cl)cc2)CC1`, the survival was 92%.
For `CCOCCCNC(=O)C1CCCN(Cc2nc(-c3ccc(CC)cc3)oc2C)C1` (stereo unspecified), the survival was 76%.
`Cc1ccc(C)c(NC(=O)CCn2nc(C)c3c(C)n(-c4ccccc4)nc3c2=O)c1` was tested, and the survival was 37% (active).
With `COc1ccc(-c2nc3cc(C(C)C)ccc3o2)cc1NC(=O)c1ccc(C)c(Cl)c1` the survival was 21% (active).
For `NS(=O)(=O)c1ccc(NC(=O)c2ccc3c(c2)CCN3S(=O)(=O)c2ccccc2)cc1`, the survival was 43% (active).
`CCn1ccc2cc(S(=O)(=O)N3CCC(C(=O)NCC(C)c4ccccc4)CC3)ccc21` (stereo unspecified) showed a survival of 94%.
In the case of `CCOCCCN1C(=O)c2[nH]nc(-c3ccccc3O)c2C1c1ccc(CC)cc1` (stereo unspecified), the survival is reported as 39% (active).
Compound `O=c1oc2ccc3ccccc3c2cc1-c1nnc(Nc2cccc(C(F)(F)F)c2)s1` has a survival of 81%.
In the case of `COc1ccc(C2C=C(c3ccc(Cl)c(Cl)c3)Nc3ncnn32)cc1` (stereo unspecified), the survival is reported as 6% (active).
`N#Cc1c(/N=C/c2cccnc2)sc2c1CCC2` gave a survival of 100%.
`Cc1oc2ncnc(N3CCCCC3)c2c1C(=O)N1CCN(c2ccc(Cl)cc2)CC1` gave a survival of 60%.
Compound `COc1ccc(-c2cn3cccnc3n2)cc1NC(=O)Cc1ccccc1` has a survival of 82%.
Work on `CCCOc1ccc(C(=O)Nc2ccc3oc(-c4ccncc4)nc3c2)cc1` yielded a survival of 62%.
In the case of `Cc1ccc(-n2ncc(C(=O)NCCCN3CCN(C)CC3)c2C2CCN(C(=O)OC(C)(C)C)CC2)cc1`, the survival is reported as 96%.
`CCOc1ccc(NC(=O)c2oc3ccccc3c2NC(=O)C2CCCCC2)cc1` showed a survival of 103%.
In the case of `CCCCN(C)C(=O)c1ccc2c(c1)N(Cc1ccc(F)cc1)C(=O)c1ccccc1S2(=O)=O`, the survival is reported as 118%.
Work on `O=C(NC1CCCCC1)c1ccc2c(c1)N(Cc1cccc(F)c1)C(=O)c1ccccc1S2` yielded a survival of 88%.
`CCc1c(C)nc(SCC(=O)N2CCN(c3ccccc3OC)CC2)[nH]c1=O` was tested, and the survival was 77%.
In the case of `CCc1cccc(C)c1NC(=O)CN(C)S(=O)(=O)c1cccc2nsnc12`, the survival is reported as 89%.
`Cc1ccc(COC(=O)c2[nH]c3c(c2C)C(=O)CC(c2ccc(N(C)C)cc2)C3)cc1` (stereo unspecified) was tested, and the survival was 77%.
In the case of `Cc1c(CCNC(=O)c2ccc(C(C)(C)C)cc2)sc2nc(-c3ccc(F)cc3)nn12`, the survival is reported as 82%.
In the case of `Cc1ccc(NC(=O)CCNS(=O)(=O)c2ccc(Br)s2)cc1`, the survival is reported as 50% (active).
For `O=S(=O)(Nc1cccc(-c2ccc(N3CCCCCC3)nn2)c1)c1ccccc1`, the survival was 6% (active).
Compound `CCN(CCCNC(=O)c1cc2c(Cl)nc3ccccc3c2s1)Cc1ccccc1` has a survival of 94%.
For `COc1ccc2c(c1)CCc1c(C(=O)Nc3ccccc3C(F)(F)F)noc1-2`, the survival was 143%.
For `CCOC(=O)C(Cc1c[nH]c2ccccc12)NC(=O)COc1ccc(Cl)c(C)c1` (stereo unspecified), the survival was 36% (active).
In the case of `CCOc1ccc(N2CC(c3nc4ccccc4n3CCCCOc3ccc(OC)cc3)CC2=O)cc1` (stereo unspecified), the survival is reported as 55%.
`CCc1ccc(Cc2cnc(NC(=O)c3ccc4c(c3)CC(c3ccccc3)OC4=O)s2)cc1` (stereo unspecified) was tested, and the survival was 51%.
`Cc1cccc(NC(=O)C(=O)NCCc2csc(-c3ccc(F)cc3)n2)c1C` gave a survival of 83%.
`O=C(Nc1ccccc1C(=O)N1CCOCC1)C1COc2ccccc2O1` (stereo unspecified) gave a survival of 95%.
`Cc1ccc(C)c(N2CCN(S(=O)(=O)c3ccc(F)c(C(=O)Nc4ccc(Cl)cc4Cl)c3)CC2)c1` was tested, and the survival was 96%.
`CC(=O)Nc1nonc1-c1nnc(SCC(=O)Nc2cc(C)cc(C)c2)n1-c1ccccc1` gave a survival of 50%.
With `COc1cc(NC(=O)CCN2CCN(c3ccccc3)CC2)cc(OC)c1` the survival was 150%.
With `CCc1cccc(C)c1NC(=O)Cn1ncc2c3ccccc3n(Cc3ccccc3)c2c1=O` the survival was 86%.
Compound `Cc1ccc(C(=O)OCc2cc(=O)n3nc(-c4cccs4)sc3n2)cc1` has a survival of 95%.
For `CC(C)(C)c1nn(-c2ccccc2)c2[nH]c(=O)c(CNc3ccc4c(c3)OCO4)cc12`, the survival was 86%.
`CC(C)(C)c1ccc(OCCSc2nc(-c3cccs3)nc3cc(=O)[nH]n23)cc1` showed a survival of 78%.
In the case of `Cc1nc2nc(SCC(=O)NCCc3ccc(Cl)cc3)nn2c(C)c1Cc1ccccc1`, the survival is reported as 46% (active).
Work on `COc1ccc(CN2CCc3nc(N4CCN(c5ccc(F)cc5)CC4)ncc3C2)c(OC)c1OC` yielded a survival of 119%.
For `Cc1ccc(CN(C(=O)COc2ccc([N+](=O)[O-])cc2)c2ccccn2)o1`, the survival was 62% (active).
With `Cc1cc(OCC(=O)NC(Cc2c[nH]c3ccccc23)C(=O)O)ccc1Cl` (stereo unspecified) the survival was 53%.
`COc1ccc(-c2cc(C(F)F)n3ncc(C(=O)Nc4cc(OC)ccc4OC)c3n2)cc1` was tested, and the survival was 51% (active).
In the case of `CCOC(=O)c1c(-c2ccccc2)oc2ccc(NS(=O)(=O)c3ccc(C)cc3)cc12`, the survival is reported as 83%.
`CN1CCN(CCC(=O)Nc2ccc(Cl)cc2)CC1` showed a survival of 61%.
With `Nc1nonc1-c1nc2ccccc2n1CCn1c(-c2nonc2N)nc2ccccc21` the survival was 82%.
`Cc1cc(C)c(NC(=O)CN2C(=O)c3cccnc3Sc3ccccc32)c(C)c1` was tested, and the survival was 83%.
`CC(=O)c1ccc(N2CCN(c3ncnc4c3nc3n4CCCC3)CC2)cc1` showed a survival of 75%.
Work on `CCOc1ccc(C2N3CC4(C(C)C)CN2CC(C(C)C)(C3)C4=O)cc1OC` (stereo unspecified) yielded a survival of 91%.
In the case of `CCCS(=O)(=O)Nc1cc(-c2cn3ccc(C)cc3n2)ccc1C`, the survival is reported as 78%.
With `COc1ccc(OC)c(CCNC(=O)c2cc3c(s2)-c2c(C)cccc2OC3)c1` the survival was 79%.
With `Cc1nc2c(C(=O)NCCc3ccccc3)c[nH]n2c(=O)c1Cc1ccc(F)cc1Cl` the survival was -16% (active).
`CN1CCN(C(=O)c2ccc3c(c2)N(Cc2c(F)cccc2Cl)C(=O)c2ccccc2S3)CC1` gave a survival of 85%.
`CCC1CC(/C(C)=N/NC(N)=O)OC1=O` (stereo unspecified) showed a survival of 71%.
Work on `CC(NC(=O)Cn1c(=O)oc2cc(S(=O)(=O)N3CCCCCC3)ccc21)c1ccccc1` (stereo unspecified) yielded a survival of 82%.
Work on `CNS(=O)(=O)c1cn(CC(=O)N2CCN(c3ccccc3F)CC2)cc1S(=O)(=O)NC` yielded a survival of 71%.
With `Fc1ccc(-c2nc(Nc3ccc(F)c(Cl)c3)nc3c2COc2ccccc2-3)cc1` the survival was 55%.
`Cc1ccc(S(=O)(=O)NCC(c2ccc(N(C)C)cc2)N2CCc3ccccc32)cc1` (stereo unspecified) was tested, and the survival was 0% (active).
`COc1cc(OC)cc(-c2nc(-c3ccc4c(c3)[nH]c(=O)n4C)no2)c1` gave a survival of 94%.
`CCOC(=O)c1cc(-c2ccccc2)n(-c2cccc(C(=O)Nc3cccc(F)c3)c2)c1C` was tested, and the survival was 135%.
With `CCN(c1cccc(C)c1)c1ncnc2c1cnn2-c1cccc(Cl)c1` the survival was 70%.
With `COc1ccc(CN2CCN(S(=O)(=O)c3ccc(NC(C)=O)cc3)CC2)c(OC)c1OC` the survival was 61%.
`CSc1ccc(CCNC(=O)CCn2c(=O)c3cccn3c3ccc(F)cc32)cc1` showed a survival of 48%.
With `Cc1cccc(C)c1NC(=O)c1oc2ccc3c(c2c1C)C(=O)CC(C)(C)O3` the survival was 42% (active).
